Results from PubChem BioAssay.

Tested on: Sam68 (KHDRBS1)
Experiment: compounds binding KHDRBS1 protein – biochemical, small-molecule microarray, 635 nm fluorescence, primary screen (AID 1125);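 also: score merges 667 nm channel intensity with signal to noise over triplicate slides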
Settings: higher = more signal

Q: For C[N+](C)(C)CCCCCCNC(=O)[C@@H]1C[C@@H]2C(=O)N[C@@H](Cc3ccccc3)C(=O)N2[C@@H]1c1cccc(OCCO)c1, which composite z-score is on record?
A: 1.05

Q: How did the composite z-score turn out when NC(=O)[C@@H]1[C@H]2C(=O)O[C@H](c3ccccc3)[C@H](c3ccccc3)N2[C@H](c2ccc(O)cc2)[C@@]12C(=O)Nc1ccccc12 was run?
A: 0.203

Q: C=C(CCCC)/C(=C/C[C@@H](OC(C)=O)c1ccc(OCCO)cc1)c1cnc2ccccc2c1 was tested. Which composite z-score did it give?
A: 1.28

Tested on: Chordin-like protein 2 (CHRDL2)
Experiment: compounds binding chordin-like 2 – biochemical, small-molecule microarray, 635 nm fluorescence, primary screen (AID 1126);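 also: printed compound slides probed with Chrdl2 protein at 4 µg/mL for 1 h at 4 C; score merges 667 nm emission intensity with signal to noise over three replicate slides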
Settings: fluorescence 635 nm, higher = more signal

Q: How did the composite z-score turn out when CC(C)=CCN[C@H](CO)c1ccccc1 was run?
A: 0.218

Q: For CCCC#C[Si](O[C@H](CC)c1cn(Cc2cccc(Cl)c2)nn1)(C(C)C)C(C)C, which composite z-score is on record?
A: 0.103

Q: Which composite z-score does the source give for C=CCOC(=O)[C@H]1[C@@H]2C(=O)O[C@@H](c3ccccc3)[C@@H](c3ccccc3)N2[C@@H](c2ccc(OCCOC(=O)[C@H]3C[C@H]4C(=O)N[C@@H](CCCCNC(C)=O)C(=O)N4[C@H]3c3cccc(OCCO)c3)cc2)[C@]12C(=O)Nc1ccccc12 here?
A: 1.31

Q: With C=C(COC)/C(=C/C[C@@H](OC(=O)c1ccncc1)c1ccc(CO)o1)c1cc(C(=O)OC)ccc1OC as the compound, how does the composite z-score read?
A: 1.1

Q: For CC(C)C(=C=CC[C@@H](O)c1ccc(OCCO)cc1)C[C@@H](O)COCc1ccccc1, which composite z-score is on record?
A: 0.325

Q: CCCCCCc1nc(-c2cc(C)c(OC)c(C)c2)cc2c1[Si](C(C)C)(C(C)C)OC2 was tested. Which composite z-score did it give?
A: 0.119

Q: For COc1cc2c(cc1O)C(C1CC1)N(Cc1sc3ccccc3c1Cl)CC2 (stereo unspecified), which composite z-score is on record?
A: 0.185

Q: How did the composite z-score turn out when COCCOC(=O)N1C(=O)[C@@]2(c3cc(C#CCC(C(=O)OC)C(=O)OC)ccc31)[C@H](C(=O)N1CCN(c3ncccn3)CC1)[C@H]1C(=O)O[C@H](c3ccccc3)[C@H](c3ccccc3)N1[C@@H]2c1ccccc1OCCO was run?
A: 1.09
